# Compounds without any hit were thinned out: in the full panel of roughly 83,000, 20% have a hit.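 Assay: single dose, 48 h. Readout: percent growth (0 = no net growth; negative = cell death). Active: <10.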 The source made the active and inactive calls.
# Test system: HT29 colon
# Assay: NCI-60 one-dose screen, 48 h (100 = growth as untreated, 0 = no growth, -100 = all killed)
# Settings: 10 µM unless noted
row,Compound,growth
1,CC(=O)O[C@H]1C(=O)[C@@]2(C)[C@H]([C@H](OC(=O)c3ccccc3)[C@]3(O)C[C@H](OC(=O)[C@H](OC(=O)OCC4COC(C)(C)O4)[C@@H](NC(=O)c4ccccc4)c4ccccc4)C(C)=C1C3(C)C)[C@]1(OC(C)=O)CO[C@@H]1C[C@@H]2O (stereo partly specified),9.74% (active)
2,CC[C@H](C)[C@H](NC(=O)C12CC(NC(C)=O)(C1)C2)C(=O)N(C)[C@H](C[C@@H](OC(C)=O)c1nc(C(=O)N[C@@H](Cc2ccccc2)C[C@H](C)C(=O)OC)cs1)C(C)C,5.65% (active)
3,CCn1cnc2c(Nc3cccc(Cl)c3)nc(N[C@@H]3CCCC[C@@H]3N)nc21,-4.11% (active)
4,O=C(O)C1C(C(=O)O)C2(Cl)C(Cl)=C(Cl)C1(Cl)C2(Cl)Cl.[Hg] (stereo unspecified),82.2% (inactive)
5,CC[C@H](C)[C@H](NC(=O)[C@H]1CCCCN1C)C(=O)N(C)[C@H](C[C@@H](OC(C)=O)c1nc(C(=O)N[C@@H](Cc2ccccc2)C[C@H](C)C(=O)OC)cs1)C(C)C,-3.46% (active)
6,CN1C(=O)C(=Cc2cn(CCCCCCn3c4ccccc4c(=O)c4ccccc43)c3ccccc23)C(=O)N(C)C1=O,96.1% (inactive)
7,CC(C)(C)C(=O)OCOP(=O)(OCOC(=O)C(C)(C)C)C1CCCN(O)C1=O (stereo unspecified),2.01% (active)
8,COC(=O)[C@@H](C)C[C@H](Cc1ccc2ccccc2c1)NC(=O)c1csc([C@@H](C[C@H](C(C)C)N(C)C(=O)[C@@H](NC(=O)[C@H]2CCCCN2C)C(C)C)OC(C)=O)n1,1.71% (active)
9,C=C1C(=O)O[C@H]2[C@H]1CC/C(COC(=O)C(=O)c1cn(Cc3ccccc3)c3ccccc13)=C\CC[C@@]1(C)O[C@@H]21,-40.2% (active)
10,CN(CCCCN(C)CCOS(C)(=O)=O)CCOS(C)(=O)=O,86.9% (inactive)
11,NC(=O)CNc1ccc([As]=[As]c2ccc(NCC(N)=O)cc2)cc1 (stereo unspecified),38.9% (inactive)

# From PubChem BioAssay (NCI)
